An excerpt weighted towards active compounds, which were near 1.6% of everything screened.
KCNQ2 enhance – potentiators of rat KCNQ2 potassium channel. O88943. CHO-K1 KCNQ2, FluxOR thallium flux fluorescence; active compounds read high. B-score at 10 µM. 310,000 tested, 0.54% active;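 active = fluorescence ratio B-score at least 3 SD of library B-scores, with initial fluorescence B-score within 3 of them, cut at about 5.3 in these data; same plate scores as AID 2156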;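 note: B-score of peak minus minimum over baseline fluorescence ratio after K+ and Tl+ stimulus; positive B-score means potentiation of KCNQ2 with more thallium influx and brighter signal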
Target sequence (O88943 whole entry, looked up): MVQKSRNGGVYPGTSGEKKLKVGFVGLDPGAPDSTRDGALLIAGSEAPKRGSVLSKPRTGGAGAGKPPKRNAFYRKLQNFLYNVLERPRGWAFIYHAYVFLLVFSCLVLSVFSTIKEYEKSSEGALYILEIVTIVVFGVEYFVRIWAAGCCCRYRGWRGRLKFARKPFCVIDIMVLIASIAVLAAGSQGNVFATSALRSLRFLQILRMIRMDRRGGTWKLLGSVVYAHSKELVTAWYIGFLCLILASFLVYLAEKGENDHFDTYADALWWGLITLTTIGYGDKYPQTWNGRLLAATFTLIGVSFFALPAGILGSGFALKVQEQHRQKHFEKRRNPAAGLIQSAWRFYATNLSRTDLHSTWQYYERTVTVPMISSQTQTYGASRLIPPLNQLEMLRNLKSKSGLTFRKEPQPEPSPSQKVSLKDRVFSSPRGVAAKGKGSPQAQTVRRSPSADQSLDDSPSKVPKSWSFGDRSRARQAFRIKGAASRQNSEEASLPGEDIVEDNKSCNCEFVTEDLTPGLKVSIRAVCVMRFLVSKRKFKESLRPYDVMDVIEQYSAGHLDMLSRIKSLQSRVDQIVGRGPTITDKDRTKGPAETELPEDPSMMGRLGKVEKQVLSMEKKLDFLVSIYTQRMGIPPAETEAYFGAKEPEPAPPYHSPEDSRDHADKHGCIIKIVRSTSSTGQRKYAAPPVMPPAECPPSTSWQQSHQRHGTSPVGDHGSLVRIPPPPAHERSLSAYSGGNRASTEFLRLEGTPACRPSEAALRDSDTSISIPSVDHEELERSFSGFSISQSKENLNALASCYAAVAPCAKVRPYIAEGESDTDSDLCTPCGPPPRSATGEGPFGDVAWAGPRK
KCNQ2 block – blocks the rat KCNQ2 potassium channel. O88943. B-score at 10 µM. CHO-K1 KCNQ2, FluxOR thallium flux, 20 min; active compounds read low. AID 2156. 310,000 tested, 1.1% active;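 active = fluorescence ratio B-score at most minus 3 library SDs, with starting brightness B-score within 2 library SDs, cut at about -5.5 in these data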
* = called active by the depositor; i = inactive; . = no result shown.

SMILES | KCNQ2 enhance | KCNQ2 block
Cc1cccc(N2CCN(S(=O)(=O)c3c(C)[nH]c(C)c3C(=O)N3CCCCC3)CC2)c1C | -5.9 | -5.9*
N#C/C(C(=O)NCc1ccccc1)=C1/N=C(NC(=O)c2cccs2)c2ccccc21 | . | i
O=C(CSc1nc2ccccc2nc1N1CCCCC1)N1CCN(c2ccccc2)CC1 | -7.7 | -7.7*
O=C(NCc1csc(-c2cccs2)n1)c1cccc(Cl)c1 | . | i
COc1cccc(N2CCN(C(=O)c3cc4ccc(OC)cc4[nH]3)CC2)c1 | 1.2 | i
COc1ccc(C(=O)/C=C/Nc2ccc([N+](=O)[O-])cc2)cc1 | . | i
CCn1c(SCc2ccccc2)nc2ccccc2c1=O | 8.2* | i
Cc1cc(C)cc(NC(=S)/C(=C(\[O-])c2ccc(Cl)s2)[n+]2cccc(C)c2)c1 | -6 | -6*
O=c1c(C=NCCN2CCNCC2)c(-c2ccccc2)[nH]n1-c1ccc([N+](=O)[O-])cc1 | -7 | -7*
CCn1c(=O)cc(SCC(=O)NCC2CCCO2)c2ccccc21 (stereo not drawn) | 1.1 | i
COc1ccc(OC)c(-c2csc(N(CC3CCCO3)C(=O)C3CCCCC3)n2)c1 (stereo not drawn) | . | i
CCN(CC1CCCN(CCc2cccc(F)c2)C1)C(=O)c1cc2ccccc2o1 (stereo not drawn) | . | i
O=C(OCC(=O)c1c[nH]c2ccccc12)c1cccc(S(=O)(=O)N2CCCCCC2)c1 | 8.8* | i
CCOc1ccccc1N(C)C(=O)c1cn(C)c(=O)c2ccccc12 | . | i
O=C(O)c1ccc(S(=O)(=O)N2CCCc3ccccc32)cc1 | . | i
O=C(O)c1ccc(CS(=O)(=O)c2c(Cl)cccc2Cl)o1 | . | i
COc1ccc(OC)c(C2CC(c3c(-c4ccccc4)c4cc(Cl)ccc4[nH]c3=O)=NN2S(C)(=O)=O)c1 (stereo not drawn) | -7 | -7*
COc1ccccc1N1N=C(c2ccc([N+](=O)[O-])cc2)CC1c1ccccc1 (stereo not drawn) | -6.9 | -6.9*
COc1ccc(S(=O)(=O)N2CCCC(C(F)(F)F)C2)cc1 (stereo not drawn) | . | i
Cc1cc(=O)n2[nH]c(C)c(-c3ccccc3)c2n1 | . | i
Cc1nn(CC(=O)NCc2cc3ccccc3[nH]2)c(C)c1[N+](=O)[O-] | . | i
O=S(=O)(c1ccc(OC(F)(F)F)cc1)N1CCCC(c2ccccc2)C1 (stereo not drawn) | -5.7 | -5.7*
COc1ccc(-c2noc(-c3ccccc3-c3ccccc3)n2)cc1 | -6.6 | -6.6*
CC(C)c1ccc(C2CC(=O)c3cnc(NC(=O)c4ccco4)nc3C2)cc1 (stereo not drawn) | 0.73 | i
CSc1nc(Cl)c(Cc2ccc(OC(C)C)cc2)c(N(C)C)n1 | -6 | -6*
SMILES | KCNQ2 enhance | KCNQ2 block
Cc1ccc(OCc2ccc(Br)cc2)c([N+](=O)[O-])n1 | . | i
Cc1ccc(CNC(=O)C2CCC(=O)N(Cc3ccccc3F)C2)s1 (stereo not drawn) | 0.73 | i
CCOC(=O)C1=C(c2ccccc2)NC(SCC(=O)Nc2cccc(C)c2)=C(C#N)C1c1ccco1 (stereo not drawn) | 0.16 | i
Cc1cccn2c(=O)nc(SCC(=O)NC3CCCC3)nc12 | . | i
COc1ccc(NC(=O)CSc2nnc(Cc3ccc(C)cc3)c(=O)n2N)cc1OC | . | i
COc1cccc2c1cc1c(=O)n(CC(=O)N3CCCCCC3)nc(C)n12 | -5.7 | -5.7*
COc1ccc(NC(=O)c2csc3c2CCCC3)cc1 | . | i
Cc1ccc(S(=O)(=O)N(C)C)cc1NC(=S)N(C)C1CCN(C)CC1 | 0.15 | i
COc1ccccc1CCn1c(N)cc(=O)[nH]c1=O | 0.45 | i
COc1cc(OC)cc(C(=O)Nc2cccnc2)c1 | 1.1 | i
O=C(NC1CCCC1)c1cc(COc2ccc3ncccc3c2)on1 | 3 | i
Fc1ccc2nc(Nc3nc4c(F)cc(F)cc4s3)sc2c1 | 4.9 | i
Cc1cc(C)nc(SC2c3cccc4cccc(c34)C2NS(=O)(=O)c2ccccc2)n1 (stereo not drawn) | -5.7 | -5.7*
Cc1ccc(C(=O)N2c3ccc(F)cc3CCC2C)o1 (stereo not drawn) | . | i
CCOC(=O)c1cnc2ccccc2c1Nc1cccc(C(=O)O)c1 | 2 | i
O=[N+]([O-])c1cc2cccnc2c2ncccc12 | . | i
COc1ccc(C(=O)N/C(=C/c2cccs2)c2nc3ccccc3[nH]2)cc1OC | 1.1 | i
O=C(O)C(CC1CCCCC1)N1CCS(=O)(=O)CC1 (stereo not drawn) | 0.05 | i
Cc1cc(Cl)ccc1OCC(=O)NCCCCc1ccccc1 | -6.3 | -6.3*
O=C(CNC(c1ccccc1)c1ccccc1)NCc1ccccc1Cl | -6 | -6*
O=C(COc1ccccc1)NCC(c1ccco1)N1CCN(c2ccccc2F)CC1 (stereo not drawn) | -7 | -7*
COc1ccc(C)cc1NC(=O)C(Sc1nnnn1C)c1ccccc1 (stereo not drawn) | . | i
CC(C)(C)c1cc(C(=O)Nc2cccnc2)cc(C(=O)Nc2cccnc2)c1 | 0.33 | i
Cc1ccc(C(c2nnnn2C(C)(C)C)N(Cc2ccco2)Cc2cccs2)cc1 (stereo not drawn) | -6.2 | -6.2*
CC(NC(=O)CCCCCN1C(=O)c2ccccc2C1=O)c1ccc2c(c1)CCCC2 (stereo not drawn) | 4.2 | i
SMILES | KCNQ2 enhance | KCNQ2 block
O=C(Nc1ncc2c(n1)-c1ccccc1CC2)c1ccc(F)cc1 | 4.5 | i
COc1ccc(C)cc1N(CC(=O)N/N=C/c1ccccc1C(=O)O)S(=O)(=O)c1ccccc1 | 3 | i
Cn1cnc2c(NCc3ccco3)ncnc21 | -7 | -7*
COc1ccc(CNCC(O)(c2ccc(Cl)cc2)c2ccc(Cl)cc2)cc1OC | . | i
Clc1ccc(CN(Cc2ccccc2)C(c2cccs2)c2nnnn2C2CCCC2)cc1 (stereo not drawn) | . | i
Cc1ccc(C)c(-c2cc(C(=O)Nc3cccnc3)c3ccccc3n2)c1 | -6.3 | -6.3*
CN(CC(=O)Nc1ccc(F)cc1)C(=O)CSc1ncccn1 | . | i
O=C(NC(=S)Nc1cc([N+](=O)[O-])ccc1O)C1CC1 | . | i
CCOC(=O)c1ccc(N2CCCCC2)c(NS(=O)(=O)c2ccc(C)cc2)c1 | -7.3 | -7.3*
Cc1cc(OCC(=O)N2CCN(c3ccccn3)CC2)cc(C)c1Br | -6 | -6*
CCOC(=O)N1CCC(n2c(SCC(=O)N3CCCC3)nc3ccccc3c2=O)CC1 | . | i
Cc1ccc(S(=O)(=O)N2CCN(c3ncnc4sccc34)CC2)cc1 | 2.2 | i
COCCOC(=O)C1=C(C)NC(SCC(=O)NC(C)(C)C)=C(C#N)C1c1ccco1 (stereo not drawn) | 0.1 | i
